# Compound activity deposited in PubChem by National Center for Advancing Translational Sciences (NCATS).
# The sample as a whole holds a higher share of hits than the screen did.
# BLM inh: Bloom syndrome helicase (human) inhibition. recombinant BLM DNA unwinding, fluorescence dequenching. Potency, µM (top dose mostly 56.1 µM), for the others: at the top dose activity change, negative = inhibition, usual class: inhibitors. actives 0.2% (n = 350,000). AID 2528;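 also: plate controls were vehicle for no effect and no enzyme for full effect; nearly all actives have a fitted effect of over 35% in size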
# KAT2A inh: GCN5L2 (KAT2A) acetyltransferase inhibition; Potency, µM (doses to about 58.9 µM), inactives show top-dose activity change, negative = inhibition, actives largely listed as inhibitors; actives 0.21% (n = 390,000); GCN5L2 HAT assay, ThioGlo1 CoA-SH fluorescence; AID 504327; also: % is scaled to controls: 0 for no effect and ±100 for the full control effect
#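 Free CoA generated was detected with ThioGlo1 (50uM) fluorescence at Ex340nm/Em540nm, read immediately and after 20 min at room temperature. Enzyme, 20 nM in HEPES pH 7.5 buffer, saw compounds 15 min before adding 75uM H3(1-25) peptide and 70uM acetyl-CoA.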
# RECQ1 inh: inhibitors of human RECQ1 DNA helicase. P46063. RECQ1 DNA unwinding, red fluorescence kinetic read. Potency, µM (titrated, usually from 57.3 µM), for inactives: at the top dose activity, negative = inhibition, hits mostly inhibitors. actives 0.54% (n = 240,000);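 also: plate controls were vehicle for no effect and no enzyme for full effect; nearly all actives have a fitted effect of over 30% in size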
#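 RECQ1T1 50 nM; forked duplex (20 bp + 30-nt ss tails) 200 nM, ATP 2 mM final; pH 8.0, 2 mM MgCl2, 2.5 ug/ml poly(dI-dC); 15 min compound preincubation; discontinuous kinetic read over 2 h at RT.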
# APEX1 inh: inhibitors of human APE1 endonuclease; P27695; recombinant APE1, TAMRA/BHQ-2 abasic DNA cleavage fluorescence; Potency, µM (series often up to 65.8 µM), for the others: at the top dose activity change, negative = inhibition, usual class: inhibitors; actives 0.35% (n = 350,000);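 also: plate controls were vehicle for no effect and reference inhibitor for full effect; nearly all actives have a fitted effect of over 55% in size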
# Target sequence (P27695 whole entry, looked up): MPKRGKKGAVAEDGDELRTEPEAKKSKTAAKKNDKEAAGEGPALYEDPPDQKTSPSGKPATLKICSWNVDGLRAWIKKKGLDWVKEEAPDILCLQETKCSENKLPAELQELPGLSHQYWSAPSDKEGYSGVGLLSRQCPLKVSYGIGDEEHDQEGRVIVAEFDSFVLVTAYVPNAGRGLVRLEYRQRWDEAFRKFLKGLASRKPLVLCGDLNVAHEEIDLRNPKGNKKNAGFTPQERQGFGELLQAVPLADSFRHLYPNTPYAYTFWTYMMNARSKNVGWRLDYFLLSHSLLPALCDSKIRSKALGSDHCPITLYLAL
#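 0.75 nM APE1 + cpd, 15 min RT; start w/ 50 nM TAMRA/BHQ-2 THF-abasic dsDNA; kinetic fluor 525/598 nm ×3 reads @60 s; Δ(read3−read1); normalized to DMSO and NSC13755 control wells.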
# L3MBTL1 inh-1: inhibitors of human L3MBTL1 | Q9Y468 | AlphaScreen L3MBTL1–H3K9me1 peptide binding | Potency, µM (series often up to 57.1 µM), for inactives: at the highest dose activity, negative = inhibition, hits mostly inhibitors | actives 0.66% (n = 230,000) | AID 485360; also: % is scaled to controls: 0 for no effect and ±100 for the full control effect; nearly all actives have a fitted effect of over 60% in size
#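 L3MBTL1 (50 nM) pre-complexed 30 min with biotinylated H3(1-15)K9me1 peptide (75 nM), then compounds added for 30 min at room temperature; AlphaScreen streptavidin donor/nickel chelate acceptor beads (10 ug/mL final) read after 30 min dark incubation.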
# KDM4E inh: blocks human JMJD2E demethylase activity. actives 1.6% (n = 230,000). JMJD2E catalytic domain, FDH-coupled NADH fluorescence (FDH is formaldehyde dehydrogenase). Potency, µM (doses to about 57.1 µM), inactives show at the highest dose activity change, negative = inhibition, actives largely listed as inhibitors. B2RXH2; active = well fitted inhibition curve with a large enough effect, not every such curve was filed as active; inconclusive = small, poorly fitted or top-dose-only effect, or another doubt; inactive = no such curve, though single readings can be large or run the other way;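 also: 0% = wells with enzyme and -100% = buffer wells without enzyme; nearly all actives have a fitted effect of over 50% in size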
# Target sequence (B2RXH2 1-337 limits assumed): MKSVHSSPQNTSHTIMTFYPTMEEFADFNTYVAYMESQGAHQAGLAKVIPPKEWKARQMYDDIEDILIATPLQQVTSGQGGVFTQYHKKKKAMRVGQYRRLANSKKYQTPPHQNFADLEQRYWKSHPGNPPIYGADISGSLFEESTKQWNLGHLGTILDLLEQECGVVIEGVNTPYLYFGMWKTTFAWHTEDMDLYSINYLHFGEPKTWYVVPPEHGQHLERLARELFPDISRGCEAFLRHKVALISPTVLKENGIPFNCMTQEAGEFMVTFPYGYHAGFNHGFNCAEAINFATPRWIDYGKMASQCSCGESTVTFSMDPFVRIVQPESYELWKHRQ
# L3MBTL1 inh-2: L3MBTL1 binding inhibition validated | shares compounds with L3MBTL1 inh-1 | L3MBTL1 methyl-lysine binding inhibition, biochemical qHTS | Potency, µM, usual class: inhibitors | actives 91% (n = 500) | AID 540279; also: nearly all actives have a fitted effect of over 70% in size
# L3MBTL1 ctr: interferes with AlphaScreen signal in L3MBTL1 counterscreen. shares compounds with L3MBTL1 inh-1. AlphaScreen counterscreen, signal inhibition. Potency, µM (doses to about 57.1 µM), inactives show top-dose activity change, negative = inhibition, actives largely listed as inhibitors. 500 tested, under 10 active. AID 602224; also: 0% is about no effect
# The depositor's hits bear a star; i = inactive; ? = inconclusive; · = no result shown; [ ] = dose if it differs, or a comment. Unless noted, calls follow the shape of the dose curve; as a rule, active = well fitted curve in the direction sought with a large enough effect; inconclusive = small, poorly fitted or top-dose-only effect, or another doubt; inactive = no such curve, though single readings can be large; an effect the other way counts as inactive or inconclusive. Potency is read from the fitted curve at half-maximal effect.
SMILES,BLM inh,KAT2A inh,RECQ1 inh,APEX1 inh,L3MBTL1 inh-1,KDM4E inh,L3MBTL1 inh-2,L3MBTL1 ctr
O=c1oc2ccccc2c(O)c1C=NCc1ccccn1,2%,-6%,10%,7%,16µM*,3%,21*,25%
CO[C@H]1C[C@@H]2CC[C@@H](C)[C@@](O)(O2)C(=O)C(=O)N2CCCC[C@H]2C(=O)O[C@H]([C@H](C)C[C@@H]2CC[C@@H](O)[C@H](OC)C2)CC(=O)[C@H](C)/C=C(\C)[C@@H](O)[C@@H](OC)C(=O)[C@H](C)C[C@H](C)/C=C/C=C/C=C/1C,-2%,-16%,·,·,·,·,·,·
O=C1[C@H]2[C@H]3[C@H](O)[C@H](O)C/C(=N/OC[C@@H](O)COCc4ccco4)[C@@H]3CC[C@@H]2C(=O)N1c1cccc(Oc2ccccc2)c1,0%[12.4 µM],·,-5%[11.5 µM],10%[12.4 µM],·,·,·,·
CC(C)[C@H](NC(=O)c1ccccc1Cl)C(=O)Nc1nc(-c2ccccn2)cs1,1%,-13%,-3%,-2%,35µM*,?,24*,18%
Cc1cccc(NC(=O)c2cc(-c3ccco3)nc3ccccc23)n1,-5%,-13%,i,-3%,-6%,?,·,·
Cc1ccccc1[C@@H](NC(=O)OC(C)(C)C)C(=O)OC(C)(C)C,·,-1%,·,-12%,2%,·,·,·
c1nc(NC2CCCCC2)c2[nH]cnc2n1,0%,-2%,-2%,2%,-4%,11%,·,·
O=C(Nc1ccc(F)cc1F)c1noc2c1CCC2,-17%,-16%,-10%,?,32µM*,3%,6.7*,6%
O=S(=O)(Nc1cc(Sc2cccc3cccnc23)c(O)c2ccccc12)c1ccc(F)cc1,-6%,-13%,-15%,9%,28µM*,28µM*,21*,-16%
CCCCCCNC(=O)c1cc(-c2ccco2)nc2ccccc12,-12%,?,i,10%,14µM*,?,7.5*,8%
COC(=O)c1sccc1S(=O)(=O)N1CCN(c2ccccc2)CC1,0%,-2%,·,·,·,·,·,·
CCOC(=O)c1[nH]c2c(c1C)C(=O)CC(c1ccco1)C2 (centres undefined),-25%,-18%,?,?,32µM*,-24%,21*,7%
O=C(O)CC1(CC(=O)N2CCOCC2)CCCC1,1%,-1%,·,48%,·,·,·,·
Cn1ccc2cc(-c3ccc4ncnc(NCc5cccnc5)c4c3)ccc21,·,-4%,·,27%,-10%,·,·,·
O=C(/C=C/c1ccccc1)c1ccccc1,-13%,-8%,?,17%,2%,-2%,·,·
CC(C)CN(C(=O)CCNC(=O)c1ccccc1Cl)C1CCS(=O)(=O)C1 (centres undefined),·,-3%,·,17%,0%,·,·,·
COc1ccc(CNC(=O)c2cnc(C)cn2)cc1,4%,-7%,-2%,-3%,22µM*,-4%,17*,13%
N#CCSc1nnc(COc2cccc3ccccc23)n1-c1cccc(Cl)c1,-14%,-12%,-20%,-3%,-10%,-11%,·,·
O=C(Nc1sc2c(c1C(=O)NCC1CCCO1)CCC2)c1cc(=O)c2cc(Cl)ccc2o1 (centres undefined),2%,-2%,·,·,·,·,·,·
CN(C)C(CNC(=O)c1cc(-c2ccco2)nc2ccccc12)c1ccccc1 (centres undefined),·,?,·,-3%,7.9µM*,·,2.7*,-6%
CCN(CC)c1ccc(C(=O)NCc2ccc3c(c2)CCN3C(=O)c2ccccc2)cc1,-11%,-1%,·,·,·,·,·,·
CC(C)c1ccc(NC(=O)CCNS(=O)(=O)c2ccc3c(c2)CCCC(=O)N3)cc1,1%,1%,·,·,·,·,·,·
CCCCn1c(N)c(N(CCOC)C(=O)C2CCN(C(=O)c3ccc(F)cc3)CC2)c(=O)[nH]c1=O,·,-7%,·,-6%,2%,·,·,·
CC(/C=C\c1cccnc1)=C/C(=O)O,-1%,-2%,-26%,-4%,28µM*,-8%,27*,0%
S=C1SCN(Cc2ccccn2)CN1Cc1ccco1,-8%,18%,i,1%,28µM*,-12%,27*,4%
SMILES,BLM inh,KAT2A inh,RECQ1 inh,APEX1 inh,L3MBTL1 inh-1,KDM4E inh,L3MBTL1 inh-2,L3MBTL1 ctr
COc1cc(-c2oc3cc(O)cc(O)c3c(=O)c2O[C@@H]2O[C@H](CO)[C@@H](O)[C@H](O)[C@H]2O)cc(OC)c1O,5%,34%,11%,15%,·,·,·,·
O=C1NC(=Nc2ccc(Cl)cc2)/C(=C/c2ccco2)S1,11µM*,-23%,-13%,?,25µM*,?,8.4*,5%
O=C(CSc1nc2ccc(Nc3nc(N4CCOCC4)nc(N4CCOCC4)n3)cc2s1)Nc1ccccc1Cl,-7%,-3%,·,-18%,·,·,·,·
CC1CCN(Cc2c(O)ccc3c2O/C(=C\c2ccco2)C3=O)CC1,-1%,-29%,-2%,3%,10µM*,?,27*,-2%
CCNc1nc(NCC)n2c(SCC(=O)Nc3ccc(F)cc3)nnc2n1,·,-5%,·,12µM*,28µM*,·,?,18%
COc1ccc(C2CC(=O)Nc3ccccc3S2(=O)=O)cc1OC (centres undefined),2%,-5%,-15%,?,11µM*,?,?,1%
O=C(N/N=C\c1ccc([N+](=O)[O-])o1)c1cncc(Br)c1,-7%,-29%,-4%,2%,·,-1%,·,·
CCn1c2ccccc2c2cc(N=C3SC(CC(=O)Nc4ccccc4OC)C(=O)N3CCOC)ccc21 (centres undefined),-5%,-10%,-9%,-11%,28µM*,2%,7.5*,?
CCOC(=O)c1c(C)[nH]c(C)c1S(=O)(=O)N(C)CC(=O)N1CCN(c2cccc(C)c2C)CC1,-4%,0%,·,·,·,·,·,·
N#Cc1c(=O)c2nc(NCCCO)ncc2n2c(=O)c3ccccc3[nH]c12,-20%,-19%,-14%,?,10µM*,?,6*,45%
CC(=O)Nc1ccc2nc3c(=O)n(C)c(=O)n(C)c3nc2c1,-25%,?,-2%,-10%,25µM*,?,24*,5%
COc1ccc2[nH]c(=O)cc(C(=O)O)c2c1,-13%,-20%,-20%,?,22µM*,?,3.4*,0%
COc1ccc(C(=O)CN2C(=O)NC3(CCc4ccccc43)C2=O)cc1 (centres undefined),-7%,-3%,·,9%,·,·,·,·
Nc1ccc2nc(-c3ccccn3)[nH]c2c1,-11%,0%,-12%,?,28µM*,?,7.5*,?
